# Source: the supplement of paper PMC3334620
# Over roughly 33,000 sequences, “E-score (-0.5 to 0.5)” has its median near -0.054; the highest 2% begin near 0.35. Only a selection was taken, and the highest values are over-represented in it overall.
# Target: T1, Stb5 (UniProt P38699)
# T1 sequence: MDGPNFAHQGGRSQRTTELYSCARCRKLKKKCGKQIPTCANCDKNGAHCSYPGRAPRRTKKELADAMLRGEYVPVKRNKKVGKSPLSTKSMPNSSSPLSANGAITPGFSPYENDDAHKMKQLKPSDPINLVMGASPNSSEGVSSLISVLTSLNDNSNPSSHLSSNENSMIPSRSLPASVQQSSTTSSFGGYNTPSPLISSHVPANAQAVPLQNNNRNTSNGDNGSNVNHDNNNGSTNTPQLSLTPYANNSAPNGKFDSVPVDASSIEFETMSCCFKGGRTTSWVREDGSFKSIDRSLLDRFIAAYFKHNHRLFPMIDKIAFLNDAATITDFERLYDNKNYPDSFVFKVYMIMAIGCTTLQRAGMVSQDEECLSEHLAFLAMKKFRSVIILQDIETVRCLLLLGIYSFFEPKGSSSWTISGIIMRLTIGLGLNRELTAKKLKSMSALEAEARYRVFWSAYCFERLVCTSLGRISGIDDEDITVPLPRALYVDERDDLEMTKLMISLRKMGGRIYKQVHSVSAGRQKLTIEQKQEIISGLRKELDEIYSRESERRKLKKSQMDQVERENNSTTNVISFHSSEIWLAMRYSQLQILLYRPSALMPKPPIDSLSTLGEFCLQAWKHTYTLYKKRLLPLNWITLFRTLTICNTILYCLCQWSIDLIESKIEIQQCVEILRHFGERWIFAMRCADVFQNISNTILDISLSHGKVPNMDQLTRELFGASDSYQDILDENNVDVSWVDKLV
# Assay: PBM E-score (8-mer binding enrichment) (E-score (-0.5 to 0.5)); higher = stronger / more preferred TF binding
# Conditions: protein concentration: 200 nM; construct: GST-full length
# Method in brief: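 Yeast transcription factors, full-length or as DNA-binding domains, were expressed with a GST tag using PURExpress in vitro transcription/translation. At about 100-200 nM they were applied to universal all-10-mer Agilent arrays, double-stranded by primer extension on fresh or once-stripped slides. Fluorescent anti-GST detected bound protein, and masliner normalised the scans. E-scores for ungapped eight-base words, pooled with reverse complements, came from the Universal PBM Analysis Suite.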
row,Sequence,PBM E-score
1,GCTTTAAC,-0.0801
2,TGGCTTAA,-0.044
3,AAGCCCGA,0.43
4,CGGAGACG,0.166
5,AACTGCGT,-0.00018
6,AATCCGGG,0.233
7,ACCTTAAT,0.0412
8,GCCGTTCC,0.202
9,GGCGGAGA,0.388
10,CCATTGCG,0.116
11,AGCACCTC,-0.163
12,CGGATGTA,0.381
13,CGTCGGAG,0.343
14,AGCGGGAC,0.303
15,CCTTCCCG,-0.125
16,CGCGCCGC,0.325
17,CGGCAGGA,0.134
18,AATCGCCC,-0.00317
19,CACCGAGA,0.151
20,AGGTGTTG,-0.0336
21,TTTCAAAA,-0.0616
22,AAGTGAAC,-0.129
23,GCCGCCCC,0.388
24,CACCGGTG,0.408
25,AGCTCCGA,0.405
26,TCGGCCCA,0.105

row,Sequence,PBM E-score
1,ATGGCGAG,-0.242
2,CGGTTGTA,0.309
3,TACACCTA,-0.109
4,AGCCCCCC,-0.282
5,TACCGCCA,0.323
6,CGGTGACA,0.42
7,AGTCCGGA,0.39
8,CTTTCACA,-0.0931
9,AATCCTAG,-0.0194
10,ATTATCCA,-0.0234
11,GATCCCGC,0.232
12,AAAATGTT,-0.267
13,ACTTGCAA,-0.00221
14,CCTCCGTC,0.195
15,AGCTCCCC,-0.226
16,CTCATGCC,-0.103
17,AGCCGCTG,0.14
18,CCAGGCCA,-0.312
19,AGCGGTGC,0.396
20,AATACCCT,-0.00882
21,AGGTCCTG,-0.205
22,CGCAGTTA,0.359
23,CCCATATA,0.0651
24,ATCGGTGA,0.366
25,ACGGTGAG,0.141
26,CACTCCGG,0.219

row,Sequence,PBM E-score
1,ACGATTAC,-0.161
2,CGGGGACA,0.415
3,CGGTCTAA,0.23
4,GTAAGCCA,-0.243
5,AATCGGTA,0.262
6,GGGGTTTA,0.329
7,ACCGCGGC,0.412
8,CGGGGTGA,0.432
9,GGAAAGCA,0.024
10,AGACACCC,-0.231
11,ATTCGCAC,0.00083
12,CGCAGCAA,-0.192
13,ACCGATGA,0.264
14,ACGCCGCT,0.383
15,AGGCTATA,0.0655
16,ACGTTGTA,-0.0486
17,ACGCCCCG,0.188
18,CGGCAGTA,0.4
19,ATATATCC,0.398
20,CACGCCCG,0.0876
21,AATATGCT,0.00961
22,CGGTATAG,0.179
23,CTATCCGC,0.0573
24,CGGTCGTC,0.0319
25,CACCCCGA,0.325
26,CTTCCCTA,-0.161

row,Sequence,PBM E-score
1,ACGGTACT,0.389
2,CTTTTTAC,0.145
3,CGGCCCGC,0.188
4,CTCGGATA,0.0597
5,AAAGGCCC,0.274
6,ATCCGCTG,0.189
7,AATACCAG,-0.007
8,ACGGGGCT,0.366
9,CATACCGA,0.279
10,CGGACGTC,0.0917
11,GACCGAAC,0.145
12,ACTCGGCA,0.00054
13,CGGCGCCG,0.309
14,CAGTCCCG,0.192
15,CGCCGCGC,0.368
16,ACCTGAAA,-0.098
17,AGTACCGA,0.439
18,AAACCGAG,-0.0377
19,AGCCCGCG,0.334
20,AAAGGACT,-0.0879
21,ACCGGCGC,0.336
22,CATACCGG,0.193
23,TAAGCCCA,0.0396
24,ATGGCAAA,-0.0403
25,ACCCCGGT,0.356
26,ATATCCCG,0.275

row,Sequence,PBM E-score
1,CACCGGTA,0.408
2,ATTATCTA,-0.0957
3,ATACCGAC,0.398
4,AACAGCGA,0.235
5,ACTCTAAA,0.01
6,CGGTCGTA,0.381
7,CCGCCGTA,0.381
8,GATCTACC,-0.0916
9,GGTACTTA,0.233
10,GGATTGAC,-0.0821
11,CATCCGAC,0.288
12,CGGAGGTA,0.434
13,AAAGCCCT,-0.125
14,GGTATTAA,0.404
15,CATCGCTC,-0.00533
16,CGCGCATA,0.112
17,ACCCGCCC,0.276
18,ACTGCTTG,-0.185
19,CACACCGC,0.394
20,GAGCCGAC,0.201
21,ACCCGCTA,0.0951
22,ACAGGTCA,-0.136
23,ATAGTACG,-0.0437
24,AAGCGGAC,0.352
25,GGGCGGAA,0.241
26,CACAAGCG,-0.0542

row,Sequence,PBM E-score
1,CAGTTATG,0.143
2,AACGTTGT,-0.107
3,AAAGTACG,0.00248
4,CCTGCCCC,0.0235
5,GAATCCTC,-0.239
6,CCCATGAA,-0.0849
7,CAGCCGCC,0.0327
8,GCAAAGGC,0.115
9,CTGGCCTC,-0.252
10,AGCGGAGA,0.236
11,CCGATCGA,0.285
12,AGGGATTA,0.0519
13,CAACACCC,-0.206
14,CTTGACTA,-0.193
15,GAAGGGGC,-0.11
16,GAGGCTGC,-0.213
17,TAGCGATA,0.0393
18,CGGGGACC,0.051
19,ATACCTAG,-0.233
20,CCGGGGTA,0.268
21,AGCGGGAT,0.25
22,CAGCGCAA,-0.0211
23,TGTAACAA,-0.111
24,ACCGACGC,0.306
25,CGGATGTC,0.223
26,AGGACCAA,-0.115

row,Sequence,PBM E-score
1,CCGGGTTC,0.24
2,AACTCCGC,0.438
3,CAGCCCCG,0.267
4,ATTACCTC,0.0374
5,ATGCCCAA,-0.116
6,GATGCCGC,0.349
7,CGGAGCTC,0.249
8,CTTTGACA,-0.135
9,CTGAAATA,-0.0506
10,CCAATTTA,0.119
11,ATGACCGG,0.308
12,CGTCGGGA,0.337
13,GTCGGCAA,0.276
14,AATCCCGT,0.419
15,GCACCGCC,0.377
16,CCCATGCC,0.0152
17,CGGTCCCA,0.358
18,ATTGCAGA,-0.201
19,ACGGACCT,0.426
20,AATCATTG,-0.314
21,CGGGTTAC,0.0485
